In PubChem BioAssay:

Molecular target: Voltage-gated potassium channel subunit beta-2 (Rattus norvegicus) (UniProt P62483)
Assay: enhancers of rat Kvbeta2 NADPH turnover – biochemical, NADPH fluorescence, primary screen (AID 623);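 further: fluorescence intensity change per second fitted from 20 to 320 s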
Settings: Recombinant KvBeta, NADPH fluorescence decrease slope, 10 min; at 10 µM; active compounds read low;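 active means NADPH fluorescence slope more negative than the mean of all samples by about 3 SD, 99.7% confidence; inactive means the rest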

Chain of Voltage-gated potassium channel subunit beta-2 (Rattus norvegicus) (P62483 whole entry, looked up): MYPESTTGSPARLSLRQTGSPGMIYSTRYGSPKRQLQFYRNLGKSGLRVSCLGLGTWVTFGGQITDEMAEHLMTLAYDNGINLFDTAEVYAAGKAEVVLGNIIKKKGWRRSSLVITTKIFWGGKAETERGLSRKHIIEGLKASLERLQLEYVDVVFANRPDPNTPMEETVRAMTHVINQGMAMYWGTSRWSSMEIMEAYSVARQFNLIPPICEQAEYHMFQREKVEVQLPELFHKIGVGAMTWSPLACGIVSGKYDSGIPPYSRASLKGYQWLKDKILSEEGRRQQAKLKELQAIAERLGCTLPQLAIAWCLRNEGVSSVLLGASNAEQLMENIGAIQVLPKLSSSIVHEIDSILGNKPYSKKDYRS

NADPH fluorescence slope, inactive:
Cc1cc(C)c(C#N)c(SCC(=O)Nc2ccc(S(=O)(=O)Nc3onc(C)c3C)cc2)n1 1.9e-05
CC(C)c1ccc(C(O)c2cnc(C(C)C)n2C)cc1 (stereo not given) -3.1e-05
CN1CCN(S(=O)(=O)c2ccc(NC(=O)c3ccc(F)cc3)cc2)CC1 -2.3e-05
O=c1c2[nH]c3cccc(Cl)c3c2ncn1CCN1CCCCC1 -2.5e-05
COc1ccc(OC)c(C(=O)CSc2nc3ncccc3[nH]2)c1 -7e-05
O=C(CC(CC(=O)c1ccccc1)C(=O)O)c1ccccc1 -3.8e-05
CCOc1ccc2nc(Nc3nc4c(c(=O)[nH]3)CCC4)nc(C)c2c1 -5.3e-05
CCOC(=O)Cn1c(S(=O)(=O)Cc2ccccc2)nc2ccccc21 -1.4e-05
CC(C)NC(=O)Nc1cccs1 -5.6e-05
CC(C)COC(=O)C1[C@H]2C(=O)N(Cc3cccs3)C[C@]23C=C[C@H]1O3 (stereo not given in full) -1.4e-05
CN(C)S(=O)(=O)c1ccc(S(=O)(=O)N(Cc2ccco2)Cc2ccccc2Cl)cc1 8.8e-06
COc1cccc(N(C(=O)c2ccco2)C(C(=O)NC2CCCC2)c2ccc(N(C)C)cc2)c1 (stereo not given) -0.000142
CCOc1ccc(Cn2nnc(C(=O)Nc3ccc(OC)cc3OC)c2N)cc1 -3.6e-05
CC(NC(=O)c1ccc2c(c1)OCO2)C(c1cccs1)N1CCOCC1 (stereo not given) 2.3e-05
Cn1c(=N)c(S(=O)(=O)c2ccccc2)cc2c(=O)n3ccccc3nc21 -9.2e-06
